Results: PubChem BioAssay (NCATS)
“And” between values parts separate entries of the source, which are not always exact repeats. Identical values can stand only once. Records with an inconclusive call do not appear. The source made the active and inactive calls. Unless noted, calls come from the whole dose curve; as a rule, active = well fitted curve in the direction sought with a large enough effect; inconclusive = small, poorly fitted or top-dose-only effect, or another doubt; inactive = no such curve, though single readings can be large; an effect the other way counts as inactive or inconclusive.

Experiments:
SKOV3 = experiment: Primary qHTS to identify gynecologic anti-cancer compounds using libraries of approved drugs and bioactive compounds (AID 1345084); conditions: Gynecologic cancer cell panel viability, ATPlite luminescence, 48 h; series mostly up to 57.5 µM; note: % is set by controls: 0 for no effect and ±100 for the full control effect; nearly all actives have a fitted effect of over 55% in size
How it was run: (§1)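 Cells, 1,000 per well, plated 16 h, then exposed 48 h at 37 C to compounds. Viability by ATPlite luminescence after 15 min at room temperature.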

Tov-21-G = experiment: as above; conditions: Gynecologic cancer cell panel viability, ATPlite luminescence, 48 h; series mostly up to 57.5 µM
How it was run: as §1

Tov112D = experiment: as above; conditions: Gynecologic cancer cell panel viability, ATPlite luminescence, 48 h; series mostly up to 57.5 µM
How it was run: as §1

[1] = Drug repurposing screens with cells derived from glioblastoma tumor samples (AID 1345199); conditions: GBM patient neurospheres viability, ATP luminescence, 48 h; note: % is set by controls: 0 for no effect and ±100 for the full control effect; nearly all actives have a fitted effect of over 40% in size
How it was run: (§2)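 Four patient lines of CD133+ GBM neurospheres were screened at several concentrations; hits were retested in those lines plus three slower-growing GBM lines, using 48-hour treatment and ATP-based viability.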

astro = experiment: as above; conditions: viability, ATP luminescence, 48 h; series mostly up to 45.9 µM
How it was run: as §2

[2] = target: Nuclear receptor subfamily 1 group I member 2 (Rattus norvegicus) (UniProt Q9R1A7); experiment: qHTS assay for small molecule activators of the rat pregnane X receptor (rPXR) signaling pathway (AID 651751; call rule not given here; note: 0% is about no effect); conditions: rPXR reporter cells, luciferase (One-Glo), 24 h
Chain of Nuclear receptor subfamily 1 group I member 2 (Rattus norvegicus) (Q9R1A7 whole entry, looked up): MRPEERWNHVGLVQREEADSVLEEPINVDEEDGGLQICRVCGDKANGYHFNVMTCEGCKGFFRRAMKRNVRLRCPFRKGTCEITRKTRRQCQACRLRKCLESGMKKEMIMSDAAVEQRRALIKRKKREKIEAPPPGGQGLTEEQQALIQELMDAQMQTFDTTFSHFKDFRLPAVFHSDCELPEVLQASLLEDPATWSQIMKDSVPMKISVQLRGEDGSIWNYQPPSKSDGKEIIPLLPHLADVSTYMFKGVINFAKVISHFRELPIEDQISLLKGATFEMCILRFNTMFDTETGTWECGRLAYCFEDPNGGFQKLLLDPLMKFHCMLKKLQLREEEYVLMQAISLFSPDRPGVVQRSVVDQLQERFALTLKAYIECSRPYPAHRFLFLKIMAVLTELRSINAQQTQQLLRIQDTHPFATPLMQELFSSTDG

[3] = qHTS assay for small molecule activators of the human pregnane X receptor (PXR) signaling pathway (AID 720659; call rule not given here; note: 0% is about no effect)
[4] = at 45.9 µM (top of the series), tumour line B
[5] = at 45.9 µM (top of the series), tumour line D
[6] = at 46 µM (top of the series), tumour line A
[7] = at 46.1 µM (top of the series), tumour line C
[8] = at 20 µM (top of the series), tumour line C
[9] = at 21.2 µM (top of the series), tumour line B
[10] = at 21.2 µM (top of the series), tumour line D
[11] = at 21.3 µM (top of the series), tumour line A

C[C@@H]1O[C@@H](OC[C@H]2O[C@@H](Oc3c(-c4ccc(O)c(O)c4)oc4cc(O)cc(O)c4c3=O)[C@H](O)[C@@H](O)[C@@H]2O)[C@H](O)[C@H](O)[C@H]1O
inactive: outcome (SKOV3) | outcome (Tov-21-G) | outcome (Tov112D) | activity, negative = cell killing [1, 4] -2.66% | activity, negative = cell killing [1, 5] 3.42% | activity, negative = cell killing [1, 6] -16.5% | activity, negative = cell killing [1, 7] -1.98% | outcome (astro)

C[n+]1ccccc1/C=N/O
inactive: outcome (SKOV3) | outcome (Tov-21-G) | outcome (Tov112D) | activity, negative = cell killing [1, 8] -23.9% | activity, negative = cell killing [1, 9] -15% | activity, negative = cell killing [1, 10] -26.7% | activity, negative = cell killing [1, 11] -10.2% | outcome (astro)

COc1cc(O)cc(O)c1
inactive: outcome (SKOV3) | outcome (Tov-21-G) | outcome (Tov112D) | activity, negative = cell killing [1, 4] -0.182% | activity, negative = cell killing [1, 5] -4.84% | activity, negative = cell killing [1, 6] -38.5% | activity, negative = cell killing [1, 7] -3.31% | outcome (astro)

Cc1c(C)c2c(c(C)c1OC(=O)c1cccnc1)CC[C@@](C)(CCC[C@H](C)CCC[C@H](C)CCCC(C)C)O2
inactive: outcome (SKOV3) | outcome (Tov-21-G) | outcome (Tov112D) | activity, negative = cell killing [1, 4] -11.4% | activity, negative = cell killing [1, 5] -0.0875% | activity, negative = cell killing [1, 6] -9.82% | activity, negative = cell killing [1, 7] -12.2% | outcome (astro)

OCC(O)CS (centres undefined)
inactive: outcome (SKOV3) | outcome (Tov-21-G) | outcome (Tov112D) | activity, negative = cell killing [1, 4] -7.05% | activity, negative = cell killing [1, 5] -1.81% | activity, negative = cell killing [1, 6] -9.33% | activity, negative = cell killing [1, 7] -1.31% | outcome (astro)

CC(=O)N[C@@H](CC(C)C)C(=O)O
inactive: outcome (SKOV3) | outcome (Tov-21-G) | outcome (Tov112D) | activity, negative = cell killing [1, 4] -11.1% | activity, negative = cell killing [1, 5] -9.62% | activity, negative = cell killing [1, 6] -21.1% | activity, negative = cell killing [1, 7] -11.2% | outcome (astro)

COc1ccc(-c2cc(=O)c3c(O)cc(O[C@@H]4O[C@H](CO[C@@H]5O[C@@H](C)[C@H](O)[C@@H](O)[C@H]5O)[C@@H](O)[C@H](O)[C@H]4O)cc3o2)cc1O
inactive: outcome (SKOV3) | outcome (Tov-21-G) | outcome (Tov112D) | activity, negative = cell killing [1, 4] -6.79% | activity, negative = cell killing [1, 5] 0.355% | activity, negative = cell killing [1, 6] -29.8% | activity, negative = cell killing [1, 7] 3.81% | outcome (astro)

O=C(O)c1cc(=O)c2ccccc2o1
inactive: outcome (SKOV3) | outcome (Tov-21-G) | outcome (Tov112D) | activity, negative = cell killing [1, 4] -4.66% | activity, negative = cell killing [1, 5] -22.4% | activity, negative = cell killing [1, 6] -22.8% | activity, negative = cell killing [1, 7] -14.3% | outcome (astro)

CC1(C)[C@@H](OC(=O)CCC(=O)O)CC[C@]2(C)[C@H]3C(=O)C=C4[C@@H]5C[C@@](C)(C(=O)O)CC[C@]5(C)CC[C@@]4(C)[C@]3(C)CC[C@@H]12
inactive: outcome (SKOV3) | outcome (Tov-21-G) | outcome (Tov112D) | activity, negative = cell killing [1, 8] -5.99% | activity, negative = cell killing [1, 9] -8.6% | activity, negative = cell killing [1, 10] -19.2% | activity, negative = cell killing [1, 11] -22.2% | outcome (astro)

CC(C)C[C@@H](N)C(=O)O
inactive: outcome (SKOV3) | outcome (Tov-21-G) | outcome (Tov112D) | activity, negative = cell killing [1, 4] 3.77% | activity, negative = cell killing [1, 5] 29.1% | activity, negative = cell killing [1, 6] 14.9% | activity, negative = cell killing [1, 7] -0.0622% | outcome (astro)

NC(=O)NC1NC(=O)NC1=O (centres undefined)
inactive: outcome (SKOV3) | outcome (Tov-21-G) | outcome (Tov112D) | activity, negative = cell killing [1, 8] 1.99% | activity, negative = cell killing [1, 9] 4.84% | activity, negative = cell killing [1, 10] -17.3% | activity, negative = cell killing [1, 11] -7.96% | outcome (astro)

CC(=O)Nc1ccccc1
inactive: outcome (SKOV3) | outcome (Tov-21-G) | outcome (Tov112D) | activity, negative = cell killing [1, 4] -6.03% | activity, negative = cell killing [1, 5] -14.5% | activity, negative = cell killing [1, 6] -21.5% | activity, negative = cell killing [1, 7] 6.02% | outcome (astro) | max response [2] 2.33% | outcome [3]

CC1CC(OC(=O)c2ccccc2O)CC(C)(C)C1 (centres undefined)
inactive: outcome (SKOV3) | outcome (Tov-21-G) | outcome (Tov112D) | activity, negative = cell killing [1, 4] -18.3% | activity, negative = cell killing [1, 5] -10.1% | activity, negative = cell killing [1, 6] -28.9% | activity, negative = cell killing [1, 7] 1.33% | outcome (astro) | max response [2] 5.1%

CCN(CC)C(=O)c1cccc(C)c1
inactive: outcome (SKOV3) | outcome (Tov-21-G) | outcome (Tov112D) | activity, negative = cell killing [1, 4] -13.5% | activity, negative = cell killing [1, 5] -4.13% | activity, negative = cell killing [1, 6] -18.8% | activity, negative = cell killing [1, 7] -13.4% | max response [2] 1.44% and 0.626% | outcome [3]

Cc1ccc(S(=O)(=O)NC(=O)NC2CCCCC2)cc1
inactive: outcome (SKOV3) | outcome (Tov-21-G) | outcome (Tov112D) | activity, negative = cell killing [1, 4] -0.759% | activity, negative = cell killing [1, 5] 4.18% | activity, negative = cell killing [1, 7] -11.1% | outcome (astro)

OC[C@@H](O)[C@@H](O)[C@H](O)[C@H](O)CO
inactive: outcome (SKOV3) | outcome (Tov-21-G) | outcome (Tov112D) | activity, negative = cell killing [1, 4] -7.17% | activity, negative = cell killing [1, 5] -4.25% | activity, negative = cell killing [1, 6] -11.8% | activity, negative = cell killing [1, 7] -0.87% | outcome (astro) | max response [2] -1.36% | outcome [3]

C=CCSCC1Nc2cc(Cl)c(S(N)(=O)=O)cc2S(=O)(=O)N1 (centres undefined)
inactive: outcome (SKOV3) | outcome (Tov-21-G) | outcome (Tov112D) | activity, negative = cell killing [1, 4] -4.84% | activity, negative = cell killing [1, 5] -16.7% | activity, negative = cell killing [1, 6] -17.1% | activity, negative = cell killing [1, 7] -16.4% | outcome (astro)

OCCN1C[C@H](O)[C@@H](O)[C@H](O)[C@H]1CO
inactive: outcome (SKOV3) | outcome (Tov-21-G) | outcome (Tov112D) | activity, negative = cell killing [1, 4] -4.15% | activity, negative = cell killing [1, 5] -2.64% | activity, negative = cell killing [1, 6] -17.7% | activity, negative = cell killing [1, 7] -28.1% | outcome (astro)

FC(F)(F)C(Cl)Br (centres undefined)
inactive: outcome (SKOV3) | outcome (Tov-21-G) | outcome (Tov112D) | activity, negative = cell killing [1, 4] -5.12% | activity, negative = cell killing [1, 5] -3.03% | activity, negative = cell killing [1, 6] -22.4% | activity, negative = cell killing [1, 7] -0.139% | outcome (astro) | max response [2] 3.38% | outcome [3]
